Inconclusive results are not listed. Activity calls are given as the source filed them. The call rests on the fitted dose curve; in most records, active means well fitted inhibition curve with a large enough effect; inconclusive means small, poorly fitted or top-dose-only effect; inactive means flat fitted curve, though single readings scatter.

The source of these data is PubChem BioAssay (NCATS).

Holding throughout (assay): qHTS profiling for inhibitors of Plasmodium falciparum proliferation (AID 504749); further: nearly all actives have a fitted effect of over 60% in size
Details in all cases: P. falciparum in erythrocytes, SYBR Green DNA, 72 h; series mostly up to 12.8 µM
Background: Quantitative high-throughput screening tests each substance at several concentrations.

The test system of one test is 3D7. The gist of the method:
(§1)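 Fluorescence of SYBR Green-bound parasite DNA, read at 485/535 nm, served as the growth measure. Infected erythrocytes were cultured with compound 72 h; artemisinin (0.29 uM) and DMSO wells defined the normalization range.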

The subject of another test is AA1029. The gist of the method:
as §1

Another test relates to ATS189. The gist of the method:
as §1

The next test concerns CP185. The gist of the method:
as §1

For a further test, the system named is CP238. The gist of the method:
as §1

The test system of a further test is CP262. The gist of the method: as §1
The subject of the next test is CP265. The gist of the method: as §1
For the next test, the system named is CP268. The gist of the method:
as §1

For the next test, the system named is CP291. The gist of the method: as §1
The subject of the next test is PAD. The gist of the method:
as §1

For the next test, the system named is PC26. The gist of the method:
as §1

The test system of a further test is SC27B. The gist of the method:
as §1

For a further test, the system named is TAB109. The gist of the method: as §1
A further test has as its system CP192. The gist of the method:
as §1

The next test concerns CP201. The gist of the method:
as §1

The next test relates to CP250. The gist of the method:
as §1

A further test deals with CP315. The gist of the method: as §1
The next test deals with DIV30. The gist of the method:
as §1

The subject of another test is JCK. The gist of the method:
as §1
Potency means the concentration at half of the fitted maximal effect.

With `COc1ccc2cc1Oc1ccc(cc1)CC1c3c(cc4c(c3Oc3cc5c(cc3OC)CCN(C)C5C2)OCO4)CCN1C` (centres undefined), the Potency with 3D7 was 11.2 µM (active); in the test on AA1029, 3.55 µM (active); in the test with ATS189, 4.47 µM (active); in the test with CP185, 7.94 µM (active); with CP238, 7.08 µM (active); with CP262, 8.49 µM (active). Besides, the Potency was 8.91 µM (active) with CP265; 13.5 µM (active) in the test on CP268; 12 µM (active) in the test on CP291; 8.91 µM (active) in the test with PAD; 12 µM (active) in the test with PC26; 7.08 µM (active) in the test on SC27B. The Potency in the test with TAB109 was 7.08 µM (active).

In the case of `CC1CCC(C(C)C)C(=O)C1` (centres undefined), the Potency result in the test on 3D7, in the test on AA1029, in the test with ATS189, with CP185, in the test on CP192 and in the test on CP201 was “inactive” throughout. Also, the Potency result with CP238, with CP250, in the test with CP262, with CP265, with CP268 and in the test with CP291 was “inactive” in each case. Besides, the Potency entry in the test with CP315, with DIV30, with JCK, with PAD, in the test on PC26 and with SC27B was “inactive” in each case. In addition, in the test with TAB109, the Potency entry was “inactive”.

On to `COC1CC(O[C@H]2/C(C)=C/CC3CC(C[C@]4(CCC(C)C(C5CCCCC5)O4)O3)OC(=O)[C@H]3C=C(C)/C(=N/O)C4OC/C(=C\C=C\[C@@H]2C)[C@@]43O)OC(C)C1O` (some centres undefined), for which the Potency entry in the test on CP192, in the test with CP201, in the test with CP262, in the test on CP268, in the test on CP291 and in the test with CP315 was “inactive” each time. Besides, the Potency result in the test with PC26 is “inactive”.

On to `CC(=O)OC1CCC2C3CCc4cc(O)ccc4C3CCC12C` (centres undefined), for which the Potency result in the test with 3D7, in the test on AA1029, in the test on ATS189, in the test on CP185, in the test with CP192 and in the test on CP201 was “inactive” each time. Also, the Potency result in the test with CP238, in the test with CP250, in the test with CP262, with CP265, with CP268 and with CP291 was “inactive” throughout. Further, the Potency result in the test on CP315, with DIV30, with JCK, in the test on PAD, in the test with PC26 and in the test with SC27B was “inactive” in each case. The Potency entry in the test with TAB109 is “inactive”.

Take `CC(=O)N[C@H](CC(C)C)C(=O)O`: the Potency result in the test with 3D7, in the test on AA1029, in the test with ATS189, with CP185, with CP192 and in the test with CP201 was “inactive” throughout. For the same compound, the Potency result in the test on CP238, in the test on CP250, in the test on CP262, in the test on CP265, in the test on CP268 and in the test on CP291 was “inactive” in each case. The Potency result in the test on CP315, in the test with DIV30, in the test with JCK, in the test on PAD, with PC26 and in the test on SC27B was “inactive” throughout. Further, the Potency result in the test with TAB109 is “inactive”.

As for `C[C@]1(c2ccccc2)OC(C(=O)O)=CC1=O`, the Potency entry with 3D7, in the test on AA1029, with ATS189, with CP185, with CP192 and in the test with CP201 was “inactive” throughout. Further, the Potency result in the test on CP238, with CP250, in the test with CP262, in the test with CP265, in the test on CP268 and in the test on CP291 was “inactive” throughout. The Potency entry in the test on CP315, in the test with DIV30, in the test on JCK, in the test with PAD, in the test on PC26 and with SC27B was “inactive” each time. Moreover, the Potency result in the test with TAB109 was “inactive”.

In the case of `CO[C@]12C(COC(N)=O)C3=C(C(=O)C(C)=C(N)C3=O)N1CC1NC12` (some centres undefined), the Potency in the test on AA1029 is 2 µM (active); in the test with ATS189, 1.26 µM (active); in the test on CP185, 0.708 µM (active); in the test on CP238, 0.631 µM (active); in the test on CP250, 1.12 µM (active); in the test with JCK, 5.01 µM (active). Also, the Potency in the test on PAD is 0.631 µM (active); in the test with SC27B it was 1 µM (active); with TAB109 it was 2.24 µM (active). Moreover, in the test with CP262, the Potency result was “inactive”.

Take `CCOC(=O)C1=CC(OC(CC)CC)C(NC(C)=O)C(N)C1` (centres undefined): the Potency entry with 3D7, in the test with AA1029, with ATS189, with CP185, in the test with CP192 and in the test with CP201 was “inactive” throughout. Further, the Potency entry in the test on CP238, in the test on CP250, in the test on CP262, in the test on CP265, in the test on CP268 and in the test on CP291 was “inactive” in each case. For the same compound, the Potency result in the test on CP315, in the test with JCK, in the test with PAD, with SC27B and in the test with TAB109 was “inactive” throughout.

For the compound `NC(C(=O)O)[C@@H]1CC(Cl)=NO1` (some centres undefined), the Potency was 1 µM (active) with 3D7; 1 µM (active) in the test with AA1029; 2.82 µM (active) in the test on ATS189; 2.82 µM (active) in the test with CP185; 3.38 µM (active) in the test on CP192; 3.01 µM (active) in the test with CP201. The Potency in the test with CP238 is 2.82 µM (active); with CP250, 2.82 µM (active); in the test with CP262, 4.26 µM (active); with CP265, 3.16 µM (active); in the test on CP268, 1.51 µM (active); with CP291, 2.13 µM (active). In addition, the Potency with CP315 was 3.38 µM (active); in the test with DIV30, 3.38 µM (active); in the test on JCK it was 5.62 µM (active); in the test with PAD it was 0.708 µM (active); with PC26, 1.9 µM (active); with SC27B, 1.41 µM (active). Besides, in the test on TAB109, the Potency is 1 µM (active).

Regarding `CC(=O)OCC(=O)[C@@]12OC3(CCCC3)OC1CC1C3CCC4=CC(=O)C=C[C@@]4(C)[C@]3(F)C(O)C[C@]12C` (some centres undefined), the Potency result in the test with CP185, in the test on CP192, with CP201, with CP250, in the test with CP262 and in the test with CP268 was “inactive” throughout. For the same compound, the Potency entry with CP291, in the test on CP315 and with JCK was “inactive” each time.

As for `CC1(C)S[C@H]2C(NC(=O)[C@@H](N)c3ccc(O)cc3)C(=O)N2[C@@H]1C(=O)O` (some centres undefined), the Potency result in the test with 3D7, with AA1029, in the test with ATS189, in the test with CP185, with CP192 and with CP201 was “inactive” each time. For the same compound, the Potency entry in the test with CP238, with CP250, in the test on CP262, in the test with CP265, in the test on CP268 and in the test on CP291 was “inactive” in each case. Also, the Potency result in the test on CP315, in the test with DIV30, in the test on JCK, in the test on PAD, in the test on PC26 and with SC27B was “inactive” throughout. In the test on TAB109, the Potency entry is “inactive”.

For `COC1C=CO[C@@]2(C)Oc3c(C)c(O)c4c(O)c(c5c(nc6cc(C)ccn65)c4c3C2=O)NC(=O)/C(C)=C\C=CC(C)C(O)[C@@H](C)C(O)C(C)[C@@H](OC(C)=O)C1C` (some centres undefined), the Potency is 12.6 µM (active) in the test on 3D7; 12.6 µM (active) in the test on AA1029; 12.6 µM (active) with ATS189; 10 µM (active) with CP185; 10.7 µM (active) in the test with CP192; 10 µM (active) in the test on CP238. The Potency was 11.2 µM (active) in the test on CP265; 12 µM (active) in the test on CP268; 13.5 µM (active) in the test with CP291; 7.57 µM (active) with CP315; 1.35 µM (active) in the test on DIV30; 3.16 µM (active) with PAD. The Potency is 1.2 µM (active) in the test on PC26, 12.6 µM (active) in the test with SC27B and 11.2 µM (active) with TAB109.

`CN(C)CCCOC1C(C(O)CO)OC2OC(C)(C)O[C@@H]21` (some centres undefined): the Potency entry in the test on 3D7, in the test with AA1029, in the test with ATS189, with CP185, in the test with CP192 and in the test with CP201 was “inactive” in each case. Further, the Potency entry in the test on CP238, in the test on CP250, in the test on CP262, with CP265, in the test on CP268 and in the test with CP291 was “inactive” throughout. Besides, the Potency entry in the test with CP315, in the test on DIV30, in the test with JCK, with PAD, in the test with PC26 and with SC27B was “inactive” in each case. In addition, the Potency entry with TAB109 was “inactive”.
